Test results from PubChem BioAssay AID1461 (National Center for Advancing Translational Sciences (NCATS), 2008).
Out of some 220,000 compounds screened, about 2,300 (1%) were called active. A call without a number means that no potency is given here. About 6% were inconclusive and are not listed. Calls follow the shape of the dose curve; as a rule, active = well fitted inhibition curve with a large enough effect; inconclusive = small, poorly fitted or top-dose-only effect, or effect the other way; inactive = no such curve, though single readings can be large or run the other way. Many of the other results were omitted from the sample, so actives are more common in it than they were.

What follows are compounds tested against Neuropeptide S receptor (Homo sapiens) (UniProt Q6W5P4) (assay: qHTS Assay for Antagonists of the Neuropeptide S Receptor: cAMP Signal Transduction). Conditions: CHO-NPSR cells, cAMP TR-FRET, antagonist mode; series mostly up to 38.3 µM.
Text: NIH Chemical Genomics Center [NCGC] NIH Molecular Libraries Probe Production centers Network [MLPCN] MLPCN Grant: X01-DA026210-01 Assay Submitter (PI): Heilig, Markus Alexander NCGC Assay Overview: Neuropeptide S receptor (NPSR), previously known as GPR154, is a recently de-orphanized G protein coupled receptor. Its endogenous ligand is the 20 amino acids peptide Neuropeptide S (NPS). […] NPS and its receptor are found in various tissues. Specifically they are highly expressed in brain areas that have been implicated in modulation of arousal, stress and anxiety. Central administration of NPS in mice produces an unusual profile of activity by inducing wakefulness and arousal, while at the same time suppressing anxiety. Therefore, NPSR may represent a novel drug target for the treatment of sleep and anxiety disorders. To identify NPSR antagonists, we developed a cell-based cAMP assay. NPS can stimulate the production of cAMP in Chinese hamster ovary cells stably expressing NPS receptor. This change in intracellular cAMP level can be detected by a homogeneous LANCE cAMP assay based on the TR-FRET (time resolved fluorescence resonance energy transfer) between a europium-labeled cAMP tracer complex and a cAMP-specific antibody labeled with Alexa Fluor 647. The europium-labeled cAMP tracer complex is formed by the tight interaction between Biotin-cAMP (b-cAMP) and streptavidin labeled with Europium-W8044 chelate (Eu-SA). Light pulse at 320 nm excites the europium of the cAMP tracer and the energy emitted is transferred to the Alexa molecule bound to the cAMP antibody, generating a TR-FRET signal at 665 nm. Residual energy from the europium will produce a light at 620 nm. The native unlabeled cAMP from cell lysates competes with the europium-cAMP tracer for antibody binding and reversely reduces the emission signal of Alexa by interrupting FRET between the two labeled molecules. Both emission signals from the FRET donor (620 nm) and the acceptor (665 nm) can be detected by a plate reader in the TRF mode. Expression of result in fluorescence ratio (665 nm/620 nm) helps to normalize differences due to cell density and reagent dispensing. This assay was successfully optimized to a 1536-well plate format.
NCGC Assay Protocol Summary: A Chinese hamster ovary (CHO) cell line stably expressing the NPS receptor (CHO-NPSR) was obtained from Dr. Heilig lab at NIAAA and maintained in F-12 Kaighn's media (Invitrogen, Carlsbad, CA, 21127) supplemented with 10 % FBS, 100 units/ml penicillin, 100 ug/ml streptomycin and 250 ug/ml geneticin at 37C, 5% CO2 in a humidified atmosphere. Before the assay, aliquots of cells were frozen and stored at -135C. The assay was performed in 1536-well format. Data are reported for both the ratio of the two emission wavelengths, and also for the component 'donor' channel, Em2=620. Data were normalized to the controls for basal activity (DMSO only) and 100% inhibition (No NPS control). IC50 values were determined from concentration-response data modeled with the standard Hill equation. NPS 1536-well assay protocol: (1) Fresh or frozen CHO-NPSR cells were suspended in F-12 Kaighn's media supplemented with 10 % FBS, 100 units/ml penicillin and 100 ug/ml streptomycin. Cells were plated at 4 ul/well (1200 cells) to white, tissue culture treated 1536-well plates, and then cultured at 37C, 5 % CO2 for 16 to 30 hours. (2) Add 23 nl/well of compound in DMSO solution. The final titration for each compound was between 0.6 nM and 46 uM. (3) Add 1 ul of stimulation reagent (1X HBSS buffer, 5 mM HEPES, 0.1% BSA, 500 uM RO-201724 (Sigma-Aldrich, B8279), 1.5% Alexa 647-labeled anti-cAMP antibody (from Perkin Elmer), 100 nM NPS) (4) Incubation at 37C, 5 % CO2 for 60 min. (5) Add 1 ul/well detection reagent. Detection reagent was prepared by adding biotin labeled cAMP (4%), streptavidin labeled with Europium-W8044 chelate (1.33%) and TritonX-100 (1%) to detection buffer. […]
Also: nearly all actives have a fitted effect of over 50% in size.
Potency is read from the fitted curve at half-maximal effect.

Sequence of Neuropeptide S receptor (Homo sapiens) (Q6W5P4 whole entry, looked up): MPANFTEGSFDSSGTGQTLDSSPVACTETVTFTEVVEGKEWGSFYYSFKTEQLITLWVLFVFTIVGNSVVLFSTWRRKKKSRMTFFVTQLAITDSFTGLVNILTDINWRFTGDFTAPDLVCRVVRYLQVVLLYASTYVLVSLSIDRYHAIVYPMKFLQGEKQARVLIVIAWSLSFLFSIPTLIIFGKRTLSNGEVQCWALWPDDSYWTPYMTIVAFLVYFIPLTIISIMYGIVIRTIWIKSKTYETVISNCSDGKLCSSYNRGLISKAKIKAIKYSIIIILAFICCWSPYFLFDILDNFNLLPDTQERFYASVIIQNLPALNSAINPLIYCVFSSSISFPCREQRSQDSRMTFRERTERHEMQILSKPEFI

SMILES | Potency | activity change, negative = inhibition
Cc1ccc(C)c2[nH]c(=O)c(CN(Cc3cccnc3)C(=S)NCc3ccco3)cc12 | inactive | 
COc1cc2c(cc1OC)C(/C=C/c1ccco1)=NCC2 | inactive | 
Cc1csc(Nc2ccc(Cl)cc2)[n+]1-c1ccc(Cl)cc1 | 10 µM (active) | 
COc1ccc(NC(=S)Nc2ccccc2Cl)cn1 | inactive | 
Cc1cccc2c1-c1sc(C(=O)NCCCN3CCc4ccccc4C3)cc1CO2 | inactive | 
Cc1cc(C)c(C2C3=C(Nc4c2c(C)nn4-c2ccccn2)c2ccccc2C3=O)c(C)c1 (stereo unspecified) | 10 µM (active) | 
C/C(Cc1ccccc1)=N\NC(=O)CNC(=O)c1ccc2c(c1)OCCO2 | inactive | 
COc1ccc(S(=O)(=O)Nc2ccc(O)c(Sc3nc4ccccc4s3)c2)cc1 | inactive | 
CC(C)Cn1c(N)c(C(=O)NCc2cccs2)c2nc3ccccc3nc21 | 12.6 µM (active) | 
CC(C)=CCc1c(O)c(CC=C(C)C)c2occ(-c3ccc(O)cc3)c(=O)c2c1O | inactive | 
C=CCn1c(=S)[nH]c2nc3c(cc2c1=O)COC(C)(C)C3 | inactive | 
CCOC(=O)c1cc(NC(=O)c2ccc(Cl)cc2)c(=O)oc1-c1ccccc1 | inactive | 
Cc1ccc(C(=O)CS(C)(=O)=O)cc1 | inactive | 
Cc1nc(=O)c(-c2ccccc2)c(C)n1-c1ccc(Br)cc1 | inactive | 
COc1ccc(Br)c2c1C(=O)CC2 | inactive | 
CC(=O)Nc1ccc(NC(=O)CSc2ncnc3c2cnn3Cc2ccccc2)cc1 | inactive | 
COc1ccc(CN2C(=O)C(C)S/C2=N/N=C/c2ccco2)cc1 (stereo unspecified) | inactive | 
CCOC(=O)NNc1cc(C(F)(F)F)ccn1 | inactive | 
CN(c1ccccn1)c1ncnc2[nH]ncc12 | inactive | 
O=C(Cn1nnc(N2CCCCC2)n1)c1ccc(Cl)c(Cl)c1 | inactive | 
CC(=O)NCc1ccc(S(=O)(=O)NC2CCN(Cc3ccccc3)CC2)cc1 | inactive | 
COc1ccc(Nc2cc(Cl)ccc2C(=O)O)cn1 | inactive | 

SMILES | Potency | activity change, negative = inhibition
Oc1[nH]c2ccc(Br)cc2c1N=Nc1nn[nH]n1 | inactive | 
Cc1cc(C)c2c3c(sc2n1)C(c1ccccc1)C(C#N)=C(N)O3 (stereo unspecified) | 10 µM (active) | 
Cc1nc(CNS(=O)(=O)c2cc([N+](=O)[O-])ccc2C)cs1 | inactive | 
Cc1cccc2cc(CN(Cc3ccc4c(c3)OCO4)Cc3nnnn3C3CCCC3)c(=O)[nH]c12 | 12.6 µM (active) | 
Cc1[nH]nc(-c2ccc(OCc3cnn(-c4ccccc4)c3)cc2O)c1Oc1ccc(Cl)cc1 | 10 µM (active) | 
COc1cccc(Nc2nc(N)c([N+](=O)[O-])c(NCc3ccco3)n2)c1 | inactive | 
COC(=O)c1cc(NC(=O)c2ccco2)ccc1N1CCOCC1 | inactive | 
O=C(C[n+]1ccc2c(c1)nnn2-c1ccccc1)c1ccc(Cl)cc1 | inactive | 
COc1ccc(CN2CCOC2=O)cc1OC | inactive | 
CCOC(=O)c1ccc(NC(=O)c2nc[nH]c2C(=O)N[C@@H](CCCCNC(=O)OC(C)(C)C)C(=O)OC(C)(C)C)cc1 | inactive | 
CC1=CC2=NC(=O)/C(=C/c3coc4ccccc4c3=O)C(=N)N2O1 | inactive | 
CC(NCc1ccccc1OC1CCCC1)c1ccccc1 (stereo unspecified) | inactive | 
O=C(CC(=O)Nc1ccc(Cl)c(Cl)c1)N/N=C/c1ccc(O)cc1 | inactive | 
Cn1c(SCC(=O)N2CCOCC2)nnc1-c1ccc2ncccc2c1 | inactive | 
Cc1ccc(C)c(S(=O)(=O)N2CC(=O)Nc3ccccc32)c1 | inactive | 
C/C(=N/NC(=O)CC(=O)N/N=C(\C)c1ccc([N+](=O)[O-])cc1)c1ccc([N+](=O)[O-])cc1 | inactive | 
COC(=O)c1cn(C(=O)c2ccc(Cl)cc2)c2ccccc12 | inactive | 
COc1ccccc1C1/C(=C(/O)c2ccc(OC(C)C)cc2)C(=O)C(=O)N1c1cc(C)on1 (stereo unspecified) | inactive | 
CC1CC2=C(CC1/C=N/NC(N)=S)C(C)(C)CCC2 (stereo unspecified) | 12.6 µM (active) | 
COc1ccc(C2/C=C\CN(S(=O)(=O)c3cccs3)CC(=O)N2Cc2ccc(F)cc2)cc1 (stereo unspecified) | inactive | 
COc1ccc(C(CCN(Cc2ccc(OC)c(OC)c2)C(=O)CCl)c2ccccc2)cc1 (stereo unspecified) | 5.01 µM (active) | 
O=C(Cn1cnc2cc([N+](=O)[O-])ccc2c1=O)NC(=O)NCc1ccccc1 | inactive | 

SMILES | Potency | activity change, negative = inhibition
COc1ccc(C2/C(=C(/O)c3ccccc3)C(=O)C(=O)N2c2ncccn2)cc1OC (stereo unspecified) | inactive | 
O=C(NCc1cccs1)c1cc(-c2ccccn2)nc2ccc(Br)cc12 | 10 µM (active) | 
Cc1cc(-c2n[nH]c(=S)n2/N=C/C(Br)=C/c2ccccc2)n[nH]1 | 3.98 µM (active) | 
Cc1ccccc1NC(=O)c1ccccc1 | inactive | 
Cc1cc(C)c2[nH]c(=O)c(C(c3nnnn3Cc3ccc4c(c3)OCO4)N3CCCC3)cc2c1 (stereo unspecified) |  | -22.9% [at 46.1 µM] (inactive)
O=C(Cc1nc2ccccc2[nH]c1=O)c1ccc(Cl)cc1 | inactive | 
CC1(C)Cc2nc3sc4c(SCC(=O)NC(c5ccccc5)c5ccccc5)ncnc4c3cc2CO1 | 1.26 µM (active) | 
Cc1ccc(CSCC(N)C(=O)O)cc1 (stereo unspecified) | inactive | 
CCCn1c(=NC(C)=O)c(C(=O)OCC)cc2c(=O)n3ccccc3nc21 |  | -12.6% [at 46.1 µM] (inactive)
Cc1ccc(S(=O)(=O)N2CC(=O)Nc3ccccc32)cc1C | inactive | 
O=C(Nc1ccccc1)/C(=C/c1ccc([N+](=O)[O-])cc1)NC(=O)c1ccccc1 | inactive | 
CCC(=O)/C(=C(/O)c1ccccc1)c1nc2ccccc2[nH]1 | inactive | 
COc1cc2nc(Cl)nc(NCCO)c2cc1OC | inactive | 
COc1ccc(C(=O)C2CCCN(Cc3ccc4nonc4c3)C2)c(C)c1 (stereo unspecified) | inactive | 
Cc1cccc(NC(=O)c2sc(-c3ccccc3)nc2-c2ccc([N+](=O)[O-])cc2)c1 | inactive | 
CC1(C)CCCC2=C1CC1C(=O)N(c3ccccc3)C(=O)C1C2 (stereo unspecified) | inactive | 
Cn1c(CO)cnc1SCc1ccccc1 |  | -2.33% [at 46.1 µM] (inactive)
Cc1noc(C)c1S(=O)(=O)Nc1cc(C(F)(F)F)ccc1N1CCOCC1 | inactive | 
COc1ccccc1P(=O)(c1ccccc1)c1ccccc1NC(C)=O (stereo unspecified) | inactive | 
CCC(C)NC(=O)c1c(N)n(/N=C/c2cccs2)c2nc3ccccc3nc12 (stereo unspecified) |  | 1.21% [at 46.1 µM] (inactive)
O=C(CSc1nc2ccccc2s1)Nc1ccc(C(=O)O)cc1 | inactive | 
O=c1[nH]nc(SCCS(=O)(=O)c2ccc(F)cc2)n1-c1ccccc1C(F)(F)F | inactive | 
